Screens deposited in PubChem by National Center for Advancing Translational Sciences (NCATS).
Sampled rows, rich in hits. Any-hit rate of the full collection: about 1.3%.
Vaccinia mCherry: vaccinia inhibition (mCherry reporter); Vaccinia virus mCherry reporter infection, fluorescence; Potency, µM (top dose mostly 36.5 µM), inactives show at the top dose activity change, negative = inhibition, usual class: inhibitors; 310,000 compounds, 0.63% hits; AID 720579; calls by dose curve; tested in A549 cells; also: nearly all actives have a fitted effect of over 35% in size
TbPYK inhibitor: blocks Trypanosoma brucei pyruvate kinase. Q57TT1. 410,000 compounds, 0.12% hits. Potency, µM (doses to about 76.8 µM), for the others: top-dose activity, negative = inhibition, actives largely listed as inhibitors. AID 624173. TbPYK enzyme, Kinase-Glo Plus ATP luminescence, 45 min; also: nearly all actives have a fitted effect of over 50% in size
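Luminescent Kinase-Glo Plus end-point after 45 min room-temperature reaction of T. brucei pyruvate kinase started with 130 uM ADP (final). Buffer TEA 50 mM pH 7.2 with KCl, MgCl2, BSA, Tween-20; titration-based qHTS with fitted concentration-effect curves.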
AMA1-RON2 inh: inhibitors of Plasmodium falciparum AMA1-RON2 interaction; AID 720542; Potency, µM (highest dose often 58.2 µM), for the others: top-dose activity change, negative = inhibition, most hits filed as inhibitors; 360,000 compounds, 0.2% hits; AlphaScreen AMA1-biotinylated RON2 peptide binding;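 also: 0% = vehicle wells and -100% = peptide control; nearly all actives have a fitted effect of over 45% in size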
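AMA1 (3D7) with his tag at 25 nM final met compounds first, then biotinylated RON2 peptide at 25 nM; detection used donor plus acceptor beads, 10 µg/mL apiece, read by AlphaScreen after 30 min at room temperature.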
RE007 growth inh: less growth of the S. pombe RE007 Vpr strain | 360,000 compounds, 0.21% hits | S. pombe RE007 Vpr strain, BacTiter-Glo ATP luminescence, 24 h | Potency, µM (doses to about 92.2 µM), for the others: at the top dose activity change, negative = less growth, hits mostly inhibitors; active = well fitted falling curve with a large enough effect; inconclusive = small, poorly fitted or top-dose-only effect; inactive = no such curve, though single readings can be large or run the other way; also: nearly all actives have a fitted effect of over 50% in size
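Fission yeast strain RE007, carrying one chromosomally integrated HIV-1 vpr copy, was seeded at OD 0.01 in PMG+AL medium with 23 nL pinned compound. After 24 h at 30 °C and 99% humidity, viability was read by BacTiter-Glo luminescence.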
LmPK inhibitor: LmPK (Leishmania mexicana) enzyme inhibition. 290,000 compounds, 0.37% hits. Potency, µM (top dose mostly 57.5 µM), for inactives: top-dose activity change, negative = inhibition, actives largely listed as inhibitors. purified LmPK, Kinase-Glo ATP luminescence, 1 h
Target sequence (Q27686 whole entry, looked up): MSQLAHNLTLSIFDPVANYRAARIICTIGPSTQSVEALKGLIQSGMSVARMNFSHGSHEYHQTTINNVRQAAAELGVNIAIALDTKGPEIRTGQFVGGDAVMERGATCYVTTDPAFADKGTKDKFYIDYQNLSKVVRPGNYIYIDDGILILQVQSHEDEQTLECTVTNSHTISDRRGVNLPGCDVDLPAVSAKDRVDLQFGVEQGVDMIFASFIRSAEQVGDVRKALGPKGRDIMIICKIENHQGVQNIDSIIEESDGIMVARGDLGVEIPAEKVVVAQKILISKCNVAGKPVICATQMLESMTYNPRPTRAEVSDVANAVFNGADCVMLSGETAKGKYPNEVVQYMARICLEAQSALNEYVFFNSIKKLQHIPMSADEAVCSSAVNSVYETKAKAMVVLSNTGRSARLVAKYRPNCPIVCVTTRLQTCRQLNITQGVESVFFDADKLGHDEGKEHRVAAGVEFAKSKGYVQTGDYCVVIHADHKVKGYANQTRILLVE
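In 50 mM imidazole pH 7.2 with 7 mM MgCl2, LmPK (0.1 nM) turned over PEP (0.5 mM) and ADP (0.1 mM) for 1 h at room temperature. Luciferase read-out of ATP.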
Vaccinia Venus: inhibitors of vaccinia virus (Venus reporter); Vaccinia virus Venus reporter expression, fluorescence; Potency, µM (highest dose often 36.5 µM), without a hit: at the highest dose activity change, negative = inhibition, most hits filed as inhibitors; 330,000 compounds, 0.46% hits; AID 720580; calls by dose curve; tested in A549 cells; also: nearly all actives have a fitted effect of over 30% in size
Active calls of the source: *; i = inactive; ? = inconclusive; nt = not tested or not shown; + = active, no number; [ ] = remark or other dose. Unless noted, calls follow the shape of the dose curve; as a rule, active = well fitted curve in the direction sought with a large enough effect; inconclusive = small, poorly fitted or top-dose-only effect, or another doubt; inactive = no such curve, though single readings can be large; an effect the other way counts as inactive or inconclusive. Unless noted, % is scaled to controls: 0 for no effect and ±100 for the full control effect; potency is read from the fitted curve at half-maximal effect.

SMILES | Vaccinia mCherry | TbPYK inhibitor | AMA1-RON2 inh | RE007 growth inh | LmPK inhibitor | Vaccinia Venus
OC1(c2cccnc2)CCN(Cc2ccc3c(c2)CN(Cc2cc4ccccc4s2)CCO3)CC1 | -24% | nt | nt | nt | nt | -21%
COc1ccccc1-c1ccnc(-n2ncc(C(=O)NCc3ccncc3)c2C)n1 | ? | nt | nt | nt | nt | -18%
CCOC(=O)N1CCN(C(=O)CSCC(=O)Nc2nc(-c3ccc4c(c3)OCO4)cs2)CC1 | nt | 6% | -5% | -11% | 6% | nt
Cc1nnc(-c2ccccc2)c(=O)n1/N=C/c1c(O)ccc2ccccc12 | 3.2µM* | 9% | -26% | 1% | 0% | ?
COc1ccc(-n2c(CCc3ccccc3)n[nH]c2=S)cc1 | i | ? | 89% | -4% | -8% | -13%
O=[N+]([O-])c1ccc(/C=N/n2c(-c3cccnc3)n[nH]c2=S)cc1 | -12% | ? | 3%[2.32 µM] | -20% | 4% | -5%
Cc1cc(C)cc(N2CC(O)=C(c3nc4ccccc4c(=O)[nH]3)C2=N)c1 | -10% | -2% | 3% | -6% | -3% | -26%
CN(Cc1ccccc1)C(=O)c1ccc(NC(=O)Cc2ccc(NC(=O)C3CCCN(C(=O)CCc4ccccc4)C3)cc2)cc1 (centres undefined) | 10µM* | -3% | 2% | 1% | nt | ?
O=C(Nc1ncc([N+](=O)[O-])s1)c1cccs1 | -4% | ? | -6% | 28µM* | 14µM* | -16%
O=C(Nc1sc2c(c1C(=O)Nc1ccc(Cl)cc1)CCCC2)c1cccs1 | 13µM* | 1% | nt | nt | nt | ?
COC(=O)c1c(OCc2cccnc2)cc(=O)n2c1CCN(C(=O)c1c3c(nn1C)CCCC3)CC2 | -15% | nt | nt | nt | nt | -14%
CC[C@H](OC(C)=O)C(C[C@H](C)NC)(c1ccccc1)c1ccccc1 | nt | -5%[157 µM] | nt | nt | nt | nt
Cc1cc(C)c(NC(=O)C2=CCN(S(=O)(=O)c3ccc(F)cc3)CC2)c(C)c1 | 7% | -6% | 0% | -14% | 1% | -13%
COc1cc(C(Nc2ccccn2)c2ccc3ccc(C)nc3c2O)cc(OC)c1O (centres undefined) | 13µM* | 33% | -10% | 16% | 13% | ?
COc1ccc(N2C(=O)CC(Sc3n[nH]c(-c4cccc(C)c4)n3)C2=O)cc1 (centres undefined) | i | -14% | 57% | 20µM* | 5% | -15%
O=C1C(=O)c2c(C(=O)c3ccccc3)coc2-c2ccccc21 | ? | -4% | -11% | 11µM* | 2% | ?
Cc1ccccc1C1(CC(=O)N2CCCCC2c2cccnc2)CC(=O)N(C2CCCC2)C1=O (centres undefined) | -18% | nt | nt | nt | nt | -21%
Cc1cnc(-n2ncc(C(=O)N(C)C3CCOC3)c2C)nc1-c1ccc(F)cc1 (centres undefined) | -11% | nt | nt | nt | nt | 8%
Cc1cc(C)c(S(=O)(=O)NCC23C=CC(O2)C2C(=O)N(c4ccccc4)C(=O)C23)c(C)c1 (centres undefined) | nt | -20% | -11% | 22µM* | 3% | nt
CC(C)(C)c1cc(NCCCn2ccnc2)n2ncc(-c3ccc(Cl)cc3)c2n1 | ? | -3% | 52% | 22µM* | 1% | ?
CCN1CCCC1CNC(=O)c1cnn(-c2ncc(C)c(-c3ccc(F)cc3)n2)c1C(C)C (centres undefined) | -11% | nt | nt | nt | nt | -3%
CC(C)=CCCC1(C)C=Cc2c(O)c3c(c(CC=C(C)C)c2O1)OC12C(=CCCC1C(C)(C)O[C@@]2(C/C=C(\C)C(=O)O)C(=O)O)C3=O (some centres undefined) | i | nt | nt | nt | nt | -22%
COc1cc2c(cc1OC)C13CCN4CC5=CCOC6CC(=O)N2C1C6C5CC43 (centres undefined) (tested in a mixture with another compound) | -5% | 5% | 6% | -7% | -1% | +
CC(C)=CC(=O)Nc1ccccc1C(N)=O | -16% | 2% | 6.7µM* | 8% | -11% | -3%
Nc1ccc(Cc2nc3cc4ccccc4cc3[nH]2)cc1 | 5.6µM* | 7% | -8% | 10% | 4% | 14%
SMILES | Vaccinia mCherry | TbPYK inhibitor | AMA1-RON2 inh | RE007 growth inh | LmPK inhibitor | Vaccinia Venus
CC(C)N1C[C@@H](Sc2ccccn2)C[C@H]1C(=O)Nc1ccc2c(c1)Nc1ccccc1CC2 | -10% | nt | nt | nt | nt | 7%
Cc1cc(NC(=O)CSc2nc3cc(Cl)ccc3o2)no1 | -8% | 0% | 36% | 4% | -1% | 3%
CC1CN(Cc2cccn2-c2ncccn2)Cc2cc(Cl)ccc2O1 (centres undefined) | -6% | nt | nt | nt | nt | -1%
c1ccc(-c2ccc(SCc3cccnc3)nn2)nc1 | 11µM* | -11% | ? | 0% | -4% | ?
CC(/C=N/n1c(-c2cc(C)[nH]n2)n[nH]c1=S)=C\c1ccccc1 | i | 5µM* | 44% | 6% | -14% | -11%
O=C(NCCc1cccs1)c1ccc(Cn2c(SCc3ccc(F)cc3)nc3cccnc32)cc1 | -7% | -4% | nt | nt | nt | -13%
O=C(CCc1nc2ccccc2c(=O)[nH]1)N1CCN(S(=O)(=O)c2ccccc2Br)CC1 | ? | -10% | 15% | -10% | nt | 10µM*
C=CCN=c1scc(-c2ccco2)n1/N=C/c1ccc(O)c(O)c1O | -22% | ? | 0% | -19% | -3% | -9%
COc1ccc(N2Cc3ccccc3C2=O)cc1 | -9% | -26% | 17% | ? | 14µM* | -7%
COc1ccc(C(CC(=O)NCc2ccc(Cl)cc2)N2Cc3ccccc3C2=O)cc1OC (centres undefined) | -2% | -2% | nt | nt | nt | -16%
CN(C)c1ccc(N=Nc2ccccc2C(=O)OCC(=O)Nc2ccccc2C(F)(F)F)cc1 | -27% | 4% | 14µM* | -7% | -4% | -16%
COc1ccc(O)c(/C=N/Nc2nc(Nc3ccccc3)nc(-n3nc(C)cc3C)n2)c1 | nt | 1% | -17% | -10% | 1% | 10µM*
Nc1ccc(C(=O)c2cccs2)cn1 | i | 2% | 16% | nt | -1% | -11%
NC(=S)NN=Cc1nccc2ccccc12 | ? | -4% | -87% | -13% | nt | ?
Cc1ccc(C(=O)Nc2cccc(-c3nc(CNC(=O)c4cccc(N(C)C)c4)c(C)o3)c2)s1 | -26% | nt | nt | nt | nt | -14%
CSC1=N/C(=C\c2ccc(Cl)cc2)C(=O)N1N(C)C | i | 4% | 9% | -7% | 8% | 1%
O=C(NCc1nnc2n1CCN(Cc1cc(F)cc(F)c1)CC2)c1cccc(F)c1 | ? | nt | nt | nt | nt | -26%
Cc1ncoc1C(=O)N1CCOc2ccc(CN3CCC(Oc4cccnc4)CC3)cc2C1 | -2% | nt | nt | nt | nt | 7%
